# For some of these results: Results with a measured potency or affinity are listed apart. Activity calls are given as the source filed them. The rule behind the calls is not given here.
# Experiments:
# [1] = Ebola virus entry assay, green fluorescence channel
# [2] = Ebola virus entry assay, blue channel fluorescence
# [3] = Ebola virus entry assay, ratio channel
# [4] = Ebola virus entry assay, green channel fluorescence
# [5] = Ebola virus entry assay, reporter ratio channel; Channel type: primary
# [6] = Ebola virus entry assay, blue channel (ratio component)
# [7] = qHTS profiling of the MIPE4 collection as inhibitors of Plasmodium falciparum (DD2) proliferation (AID 743345); settings: P. falciparum Dd2 in erythrocytes, SYBR Green DNA, 72 h; at 28.5 µM (top of the series)
# How it was run: (§1)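 Parasite DNA was quantified by SYBR Green I fluorescence (ex 485, em 535 nm) after overnight lysis in saponin/Triton buffer at room temperature. Cultures at 0.3% parasitemia and 2.5% hematocrit were first exposed to compound for 72 h at 37 C; signals were normalised to artemisinin (0.29 uM) and vehicle wells.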
# [8] = qHTS profiling of the MIPE4 collection as inhibitors of Plasmodium falciparum (DD2) proliferation (Rep 2) (AID 743346); settings: P. falciparum Dd2 in erythrocytes, SYBR Green DNA, 72 h; at 28.5 µM (top of the series)
# How it was run: as §1
# [9] = qHTS profiling of the MIPE4 collection as inhibitors of Plasmodium falciparum (HB3) proliferation (AID 743347);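 note: plate controls were DMSO vehicle wells for no effect and artemisinin wells for full effect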; settings: P. falciparum HB3 in erythrocytes, SYBR Green DNA, 72 h; at 28.5 µM (top of the series)
# How it was run: as §1
# Throughout, for efficacy: 0% is about no effect.
smiles,measurement,setting,value
CCCOC(=O)Cc1ccc(OCC(=O)N(CC)CC)c(OC)c1,efficacy,[1],-14.5% (inactive)
same,outcome,[2],inactive
same,outcome,[3],inactive
same,outcome,[4],inactive
same,outcome,[5],inactive
same,outcome,[6],inactive
NS(=O)(=O)c1cc2c(cc1Cl)NC(C1CC3C=CC1C3)NS2(=O)=O (configuration not stated),efficacy,[1],-30.9% (inactive)
same,outcome,[2],inactive
same,outcome,[3],inactive
same,outcome,[4],inactive
same,outcome,[5],inactive
same,outcome,[6],inactive
CC(=O)/C=C/C=C1/C2CCC(C2)C1(C)C (configuration not stated),efficacy,[1],-14.5% (inactive)
same,outcome,[2],inactive
same,outcome,[3],inactive
same,outcome,[4],inactive
same,outcome,[5],inactive
same,outcome,[6],inactive
CCN(CC)CC1CCCCN1CC(=O)N1c2ccccc2C(=O)Nc2cccnc21 (configuration not stated),efficacy,[1],31.3% (inactive)
same,outcome,[2],inactive
same,outcome,[3],inactive
same,outcome,[4],inactive
same,outcome,[5],inactive
same,outcome,[6],inactive
CN(C)CCOc1ccccc1Cc1ccccc1,efficacy,[1],74.8% (inactive)
same,AC50,[2],3.55 µM (active)
same,AC50,[3],3.16 µM (active)
same,AC50,[5],3.16 µM (active)
CCCS(=O)c1ccc2nc(NC(=O)OC)[nH]c2c1 (configuration not stated),"parasite growth remaining, % of DMSO control (lower = more inhibition)",[7],99.7%
same,"parasite growth, % of control (lower = inhibition)",[8],101%
same,"growth, % of control",[9],81.4%
same,efficacy,[1],23.9% (inactive)
same,outcome,[2],inactive
same,outcome,[3],inactive
same,outcome,[4],inactive
same,outcome,[5],inactive
same,outcome,[6],inactive
CCCCNc1ccc(C(=O)OCCN(C)C)cc1,efficacy,[1],66.1% (inactive)
same,AC50,[2],20 µM (active)
same,AC50,[3],28.2 µM (active)
same,AC50,[5],28.2 µM (active)
CN1CCN(CCC(=O)N2c3ccccc3Sc3ccc(C(F)(F)F)cc32)CC1,efficacy,[1],68.9% (inactive)
same,AC50,[2],4.47 µM (active)
same,AC50,[3],2.82 µM (active)
same,AC50,[5],2.82 µM (active)
CCCSS/C(CCO)=C(\C)N(C=O)Cc1cnc(C)nc1N,efficacy,[1],-15.5% (inactive)
same,outcome,[2],inactive
same,outcome,[3],inactive
same,outcome,[4],inactive
same,outcome,[5],inactive
same,outcome,[6],inactive
CC(C)(C)c1nnc(NS(=O)(=O)c2ccc(N)cc2)s1,efficacy,[1],-23% (inactive)
same,outcome,[2],inactive
same,outcome,[3],inactive
same,outcome,[4],inactive
same,outcome,[5],inactive
same,outcome,[6],inactive
CCN(CC)C(=O)c1cccc(C)c1,efficacy,[1],-20% (inactive)
same,outcome,[2],inactive
same,outcome,[3],inactive
same,outcome,[4],inactive
same,outcome,[5],inactive
same,outcome,[6],inactive
C=CCN1CC[C@]23CCCC[C@H]2[C@H]1Cc1ccc(O)cc13,efficacy,[1],55.2% (inactive)
same,AC50,[2],39.8 µM (active)
same,outcome,[3],inactive
same,AC50,[5],39.8 µM (active)
CCCCC1(COC(=O)CCC(=O)O)C(=O)N(c2ccccc2)N(c2ccccc2)C1=O,efficacy,[1],-12.3% (inactive)
same,outcome,[2],inactive
same,outcome,[3],inactive
same,outcome,[4],inactive
same,outcome,[5],inactive
same,outcome,[6],inactive
Cc1ccc(O)cc1,efficacy,[1],-17.7% (inactive)
same,outcome,[2],inactive
same,outcome,[3],inactive
same,outcome,[4],inactive
same,outcome,[5],inactive
same,outcome,[6],inactive
CCOC(=O)[C@H](CCc1ccccc1)N[C@@H](C)C(=O)N(CC(=O)O)C1Cc2ccccc2C1,efficacy,[1],28.2% (inactive)
same,outcome,[2],inactive
same,AC50,[3],20 µM (active)
same,outcome,[4],inactive
same,AC50,[5],20 µM (active)
same,outcome,[6],inactive
CC(C)Cc1ccc(C(C)C(=O)OCc2ccccn2)cc1 (configuration not stated),efficacy,[1],-17.6% (inactive)
same,outcome,[2],inactive
same,outcome,[3],inactive
same,outcome,[4],inactive
same,outcome,[5],inactive
same,outcome,[6],inactive
NC(=O)Cc1cccc(C(=O)c2ccccc2)c1N,"parasite growth, % of control (lower = inhibition)",[8],114%
same,efficacy,[1],18% (inactive)
same,outcome,[2],inactive
same,outcome,[3],inactive
same,outcome,[4],inactive
same,outcome,[5],inactive
same,outcome,[6],inactive
COC(=O)[C@@H](N)Cc1ccc(O)c(O)c1,efficacy,[1],-12% (inactive)
same,outcome,[2],inactive
same,outcome,[3],inactive
same,outcome,[4],inactive
same,outcome,[5],inactive
same,outcome,[6],inactive
Cn1c(=O)c2c(ncn2C)n(C)c1=O,efficacy,[1],-24.5% (inactive)
same,outcome,[2],inactive
same,outcome,[3],inactive
same,outcome,[4],inactive
same,outcome,[5],inactive
same,outcome,[6],inactive
CCCc1ncc(C[n+]2ccccc2C)c(N)n1,efficacy,[1],-20.5% (inactive)
same,outcome,[2],inactive
same,outcome,[3],inactive
same,outcome,[4],inactive
same,outcome,[5],inactive
same,outcome,[6],inactive
CCOC(=O)C(C#N)=C(c1ccccc1)c1ccccc1,efficacy,[1],19.4% (inactive)
same,outcome,[2],inactive
same,outcome,[3],inactive
same,outcome,[4],inactive
same,outcome,[5],inactive
same,outcome,[6],inactive
COc1ccc(CN(CCN(C)C)c2ncccn2)cc1,efficacy,[1],-18% (inactive)
same,outcome,[2],inactive
same,outcome,[3],inactive
same,outcome,[4],inactive
same,outcome,[5],inactive
same,outcome,[6],inactive
CCN(CC)CCOCCOC(=O)C1(c2ccccc2)CCCC1,efficacy,[1],62.4% (inactive)
same,AC50,[2],10 µM (active)
same,AC50,[3],10 µM (active)
same,AC50,[5],10 µM (active)
O=C(CCN1CCN2CCCC2C1)N1c2ccccc2Sc2ccc(Cl)cc21 (configuration not stated),efficacy,[1],163% (inactive)
same,AC50,[2],11.2 µM (active)
same,AC50,[3],10 µM (active)
same,AC50,[5],10 µM (active)
Cc1ccc([N+](=O)[O-])[c]2c1[O][Hg]2,efficacy,[1],-177% (inactive)
same,AC50,[2],1.78 µM (active)
same,AC50,[3],0.708 µM (active)
same,AC50,[5],0.708 µM (active)
COc1cccc(CCc2ccccc2OCC(CN(C)C)OC(=O)CCC(=O)O)c1 (configuration not stated),efficacy,[1],95.8% (inactive)
same,AC50,[2],1.78 µM (active)
same,AC50,[3],2 µM (active)
same,AC50,[5],2 µM (active)
CC(=O)NC(Cc1ccccc1)C(=O)O (configuration not stated),efficacy,[1],29.9% (inactive)
same,outcome,[2],inactive
same,outcome,[3],inactive
same,outcome,[5],inactive
CN1CCN(CCCN2c3ccccc3Sc3ccc(S(=O)(=O)N(C)C)cc32)CC1,efficacy,[1],146% (inactive)
same,AC50,[2],2.51 µM (active)
same,AC50,[3],2.24 µM (active)
same,AC50,[5],2.24 µM (active)
CCC(=O)OC1(c2ccccc2)CCN(C)CC1,efficacy,[1],69.7% (inactive)
same,AC50,[2],31.6 µM (active)
same,outcome,[3],inactive
same,AC50,[5],31.6 µM (active)
Oc1c(Cl)cc(Cl)c2cccnc12,efficacy,[1],73.4% (inactive)
same,AC50,[2],39.8 µM (active)
same,outcome,[3],inactive
same,AC50,[5],39.8 µM (active)
COc1cccc2c1C(=O)c1c(O)c3c(c(O)c1C2=O)C[C@@](O)(C(C)=O)C[C@@H]3O[C@H]1C[C@H](N)[C@H](O)[C@H](C)O1,efficacy,[1],54.5% (inactive)
same,AC50,[2],5.01 µM (active)
same,AC50,[3],5.01 µM (active)
same,AC50,[5],5.01 µM (active)
O=C1NCCN1CCN1CCC(c2cn(-c3ccc(F)cc3)c3ccc(Cl)cc23)CC1,efficacy,[1],-279% (inactive)
same,AC50,[2],0.891 µM (active)
same,AC50,[3],1 µM (active)
same,AC50,[5],1 µM (active)
COc1ccc(CCN(C)CCCC(C#N)(c2cc(OC)c(OC)c(OC)c2)C(C)C)cc1OC (configuration not stated),efficacy,[1],75% (inactive)
same,AC50,[2],15.8 µM (active)
same,AC50,[3],14.1 µM (active)
same,AC50,[5],14.1 µM (active)
CC1(C)[C@H](C(=O)O)N2C(=O)C[C@H]2S1(=O)=O,efficacy,[1],90.1% (inactive)
same,AC50,[2],15.8 µM (active)
same,AC50,[3],11.2 µM (active)
same,AC50,[5],11.2 µM (active)
C[C@]12CCC(=O)C=C1C=C[C@@H]1[C@@H]2CC[C@@]2(C)[C@H]1CC[C@@]21CCC(=O)O1,efficacy,[1],123% (inactive)
same,AC50,[2],39.8 µM (active)
same,outcome,[3],inactive
same,AC50,[5],39.8 µM (active)
O=C(CCCN1CCN(c2ccc(F)cc2)CC1)NC1c2ccccc2CSc2ccccc21 (configuration not stated),efficacy,[1],64.4% (inactive)
same,AC50,[2],8.91 µM (active)
same,AC50,[3],7.08 µM (active)
same,AC50,[5],7.08 µM (active)
Oc1ccc([C@H]2CNCc3c2ccc(O)c3O)cc1O,efficacy,[1],69.3% (inactive)
same,AC50,[2],14.1 µM (active)
same,AC50,[3],14.1 µM (active)
same,AC50,[5],14.1 µM (active)
COc1ccc2c(c1)c(CC(=O)OCC(=O)O)c(C)n2C(=O)c1ccc(Cl)cc1,efficacy,[1],44.7% (inactive)
same,outcome,[2],inactive
same,outcome,[3],inactive
same,outcome,[5],inactive
CCOC(=O)[C@H](CCc1ccccc1)N[C@H]1CCc2ccccc2N(CC(=O)O)C1=O,efficacy,[1],88% (inactive)
same,AC50,[2],3.98 µM (active)
same,AC50,[3],3.98 µM (active)
same,AC50,[5],3.98 µM (active)
COc1cc(C(=O)OCCCN2CCCN(CCCOC(=O)c3cc(OC)c(OC)c(OC)c3)CC2)cc(OC)c1OC,efficacy,[1],89.6% (inactive)
same,AC50,[2],17.8 µM (active)
same,AC50,[3],12.6 µM (active)
same,AC50,[5],12.6 µM (active)
c1ccc(C(O[C@H]2CCCN(CCc3ccc4c(c3)OCO4)C2)c2ccccc2)cc1,efficacy,[1],57.8% (inactive)
same,AC50,[2],28.2 µM (active)
same,AC50,[3],25.1 µM (active)
same,AC50,[5],25.1 µM (active)
Cc1nnc2n1-c1sc(CCC(=O)N3CCOCC3)cc1C(c1ccccc1Cl)=NC2,efficacy,[1],52.3% (inactive)
same,outcome,[2],inactive
same,outcome,[3],inactive
same,outcome,[5],inactive
CCCCNc1c(C(=O)OCC)c(C)nc2c1cnn2CC,efficacy,[1],-35% (inactive)
same,AC50,[2],25.1 µM (active)
same,AC50,[3],22.4 µM (active)
same,AC50,[5],22.4 µM (active)
CC1COC2(c3ccccc3Cl)c3cc(Cl)ccc3NC(=O)CN12 (configuration not stated),efficacy,[1],68% (inactive)
same,AC50,[2],28.2 µM (active)
same,AC50,[3],28.2 µM (active)
same,AC50,[5],28.2 µM (active)
CC(C)(C)c1ccc(C(=O)CCCN2CCC(OC(c3ccccc3)c3ccccc3)CC2)cc1,efficacy,[1],47.5% (inactive)
same,AC50,[2],7.94 µM (active)
same,AC50,[3],8.91 µM (active)
same,AC50,[5],8.91 µM (active)
COCC(=O)O[C@]1(CCN(C)CCCc2nc3ccccc3[nH]2)CCc2cc(F)ccc2[C@@H]1C(C)C,efficacy,[1],-180% (inactive)
same,AC50,[2],2.24 µM (active)
same,AC50,[3],2.24 µM (active)
same,AC50,[5],2.24 µM (active)
Clc1ccc2c(c1)CCc1cccnc1C2=C1CCNCC1,efficacy,[1],49.7% (inactive)
same,AC50,[2],7.08 µM (active)
same,AC50,[3],7.94 µM (active)
same,AC50,[5],7.94 µM (active)
CN1CCC(N(Cc2cccs2)c2ccccc2)CC1,efficacy,[1],53.5% (inactive)
same,AC50,[2],3.55 µM (active)
same,AC50,[3],3.16 µM (active)
same,AC50,[5],3.16 µM (active)

# — PubChem BioAssay (NCATS)
